Test systems include RPMI-8226 leukemia; OVCAR-8 ovarian; OVCAR-5 ovarian; OVCAR-4 ovarian; SK-OV-3 ovarian; IGROV1 ovarian; OVCAR-3 ovarian; HS 578T breast; NCI/ADR-RES ovarian; T-47D breast.
What all share (test): NCI-60 one-dose screen, 48 h (100 = growth as untreated, 0 = no growth, -100 = all killed)
Holding throughout (details): 10 µM

Compounds without any hit were thinned out: in the full panel of roughly 83,000, 20% have a hit.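 How to read the values: 0–100, growth inhibition (40 = 60% inhibited); 0, no net growth; -100 to 0, cell death (-40 = 40% of starting cells died; -100 = all dead).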 A number with no mark means an inactive call. Activity calls are given as the source filed them. The calls were made as follows: active = growth percent below 10; inactive = the rest.

With `COc1ccc(-c2nn(-c3cccc(NC(=O)Nc4cc(C(F)(F)F)cc(C(F)(F)F)c4)c3)cc2-c2ccncc2)cc1Cl`, the growth is -25.1% (active) in the test with RPMI-8226 leukemia; 1.12% (active) in the test on OVCAR-8 ovarian; 18.7% with OVCAR-5 ovarian; 16.4% in the test on OVCAR-4 ovarian; 8.88% (active) with SK-OV-3 ovarian; 4.91% (active) in the test with IGROV1 ovarian. In addition, the growth in the test on OVCAR-3 ovarian was 5.75% (active); with HS 578T breast, 0.225% (active); with NCI/ADR-RES ovarian, 5.83% (active); in the test on T-47D breast, 2.31% (active).

As to `N#CCCN1C/C(=C/c2ccc(Br)cc2)C(=O)/C(=C/c2ccc(Br)cc2)C1`, the growth in the test on RPMI-8226 leukemia was -14% (active); with OVCAR-8 ovarian, -17.3% (active); in the test on OVCAR-5 ovarian it was 2.15% (active); in the test on OVCAR-4 ovarian, 0.905% (active); in the test on SK-OV-3 ovarian, 9.84% (active); in the test with IGROV1 ovarian, -69.1% (active). Also, the growth is -65.2% (active) in the test on OVCAR-3 ovarian, 12.4% in the test on HS 578T breast, 16.8% with NCI/ADR-RES ovarian and 6.33% (active) in the test on T-47D breast.

On to `CC1CC(=O)OC(C)C1` (stereo not given), for which the growth in the test with RPMI-8226 leukemia is 104%; in the test with OVCAR-8 ovarian it was 104%; with OVCAR-5 ovarian it was 105%; in the test on OVCAR-4 ovarian, 97.6%; in the test with SK-OV-3 ovarian, 101%; with IGROV1 ovarian, 107%. For the same molecule, the growth in the test on OVCAR-3 ovarian was 116%; with HS 578T breast it was 112%; in the test on NCI/ADR-RES ovarian it was 112%; in the test with T-47D breast, 107%.

As to `COc1ccc(-c2nc3sc(-c4ccccc4)c(-c4ccccc4)n3c2/C=C/C(=O)c2ccccn2)cc1`, the growth with RPMI-8226 leukemia was 45.7%; in the test on OVCAR-8 ovarian, 67.9%; in the test with OVCAR-5 ovarian, 115%; with OVCAR-4 ovarian, 43.7%; with SK-OV-3 ovarian it was 103%; with IGROV1 ovarian it was 82.6%. Besides, the growth is 81.3% in the test on OVCAR-3 ovarian, 80.6% in the test with HS 578T breast, 85.9% with NCI/ADR-RES ovarian and 63.9% in the test with T-47D breast.

In the case of `O=C(Nc1ccccc1)Nc1cccc(-n2cc(-c3ccncc3)c(-c3ccc(O)c(Cl)c3)n2)c1`, the growth in the test on RPMI-8226 leukemia is 9.53% (active); in the test with OVCAR-8 ovarian, 42.7%; in the test with OVCAR-5 ovarian, 91.1%; in the test on OVCAR-4 ovarian, 72.8%; with SK-OV-3 ovarian, 58.6%; in the test with IGROV1 ovarian, 89.7%. Moreover, the growth with OVCAR-3 ovarian was 73.8%; in the test with HS 578T breast, 40%; with NCI/ADR-RES ovarian, 83.2%; in the test with T-47D breast, 44.6%.

With `COc1ccc(-c2nn(-c3cccc(NC(=O)c4ccc(N5CCOCC5)c(C(F)(F)F)c4)c3)cc2-c2ccncc2)cc1Cl`, the growth is 14.6% with RPMI-8226 leukemia; 55.3% with OVCAR-8 ovarian; 73.1% with OVCAR-5 ovarian; 92.3% in the test on OVCAR-4 ovarian; 83.5% in the test with SK-OV-3 ovarian; 94.3% in the test on IGROV1 ovarian. In addition, the growth with OVCAR-3 ovarian is 83.3%; in the test with HS 578T breast it was 41.1%; with NCI/ADR-RES ovarian it was 52.7%; in the test with T-47D breast, 68.1%.

For `COc1cc(-c2cc(/C=C/C(=O)c3ccc(N)cc3)[nH]n2)cc(OC)c1OC`, the growth with RPMI-8226 leukemia was -26.5% (active); in the test on OVCAR-8 ovarian it was -53.4% (active); with OVCAR-5 ovarian, -15% (active); in the test on OVCAR-4 ovarian, 26.8%; in the test with SK-OV-3 ovarian, 27.2%; in the test with IGROV1 ovarian, 18.1%. Besides, the growth in the test with OVCAR-3 ovarian was -45.9% (active); in the test on HS 578T breast, 19.2%; in the test on NCI/ADR-RES ovarian it was 64.7%; with T-47D breast it was 5.11% (active).

`CSc1nc(=O)n(Cc2ccc(Cl)cc2)c(=O)[nH]1`: the growth is 103% in the test with RPMI-8226 leukemia; 98.8% in the test on OVCAR-8 ovarian; 102% in the test with OVCAR-5 ovarian; 110% in the test with OVCAR-4 ovarian; 99.7% in the test with SK-OV-3 ovarian; 132% with IGROV1 ovarian. For the same molecule, the growth in the test with OVCAR-3 ovarian was 114%; in the test on HS 578T breast it was 105%; in the test with NCI/ADR-RES ovarian it was 105%; in the test on T-47D breast it was 90.1%.

On to `COc1cc(-c2cc(/C=C/C(=O)c3ccc(Cl)c(Cl)c3)[nH]n2)cc(OC)c1OC`, for which the growth in the test on RPMI-8226 leukemia is -20.3% (active); with OVCAR-8 ovarian it was 77.8%; in the test on OVCAR-5 ovarian it was 81.9%; in the test with OVCAR-4 ovarian, 77.4%; in the test on SK-OV-3 ovarian, 97.3%; in the test with IGROV1 ovarian, 108%. The growth in the test on OVCAR-3 ovarian was 86.5%; in the test with HS 578T breast, 90.1%; with NCI/ADR-RES ovarian it was 75.1%; in the test with T-47D breast, 37%.

As to `Cc1ccc(S(=O)(=O)Oc2ccc3c4c(c(=O)oc3c2)CCCCC4)cc1`, the growth with RPMI-8226 leukemia is 24%; in the test with OVCAR-8 ovarian, 63.1%; in the test on OVCAR-5 ovarian, 93.5%; in the test on OVCAR-4 ovarian, 51.3%; in the test on SK-OV-3 ovarian, 93.1%; in the test with IGROV1 ovarian, 82.1%. Further, the growth in the test with OVCAR-3 ovarian was 75.1%; with HS 578T breast, 79.7%; in the test on NCI/ADR-RES ovarian, 53.2%; in the test with T-47D breast it was 33.4%.

Take `CCOC(=O)C(CSC(c1ccccc1)(c1ccccc1)c1ccccc1)NC(=O)C(CSC(c1ccccc1)(c1ccccc1)c1ccccc1)NC(c1ccccc1)(c1ccccc1)c1ccccc1` (stereo not given): the growth in the test with RPMI-8226 leukemia was 105%; in the test on OVCAR-8 ovarian, 95.6%; in the test on OVCAR-5 ovarian, 106%; in the test with OVCAR-4 ovarian, 105%; with SK-OV-3 ovarian it was 109%; with IGROV1 ovarian, 115%. Besides, the growth was 119% with OVCAR-3 ovarian, 99.5% in the test on HS 578T breast, 109% in the test on NCI/ADR-RES ovarian and 108% with T-47D breast.

For the molecule `Cn1c([N+](=O)[O-])cnc1/C=C1\Oc2ccc(Cl)cc2C1=O`, the growth in the test with RPMI-8226 leukemia was 0.916% (active); in the test on OVCAR-8 ovarian, -17.3% (active); with OVCAR-5 ovarian, -20.4% (active); with OVCAR-4 ovarian, -4.09% (active); with SK-OV-3 ovarian, -10.2% (active); in the test on IGROV1 ovarian, -19.3% (active). The growth with OVCAR-3 ovarian was -26.8% (active); with HS 578T breast, -24.1% (active); with NCI/ADR-RES ovarian, 2.61% (active); in the test on T-47D breast it was 78.1%.

Turning to `O=C1/C(=C/c2ccc([N+](=O)[O-])s2)Oc2ccccc21`, the growth is 0.673% (active) with RPMI-8226 leukemia; 2.43% (active) in the test on OVCAR-8 ovarian; -56.7% (active) in the test on OVCAR-5 ovarian; -86.7% (active) in the test on OVCAR-4 ovarian; 12.3% with SK-OV-3 ovarian; -72.5% (active) in the test on IGROV1 ovarian. The growth in the test with OVCAR-3 ovarian was -60.8% (active); in the test with HS 578T breast it was 25.7%; with NCI/ADR-RES ovarian, 12.3%; in the test on T-47D breast, 2.78% (active).
